A short description of assay [1]: qHTS assay to identify small molecule agonists of H2AX - cell viability counter screen (AID 1224847; calls by dose curve; also: nearly all actives have a fitted effect of over 30% in size; also: potency is read from the fitted curve at half-maximal effect;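 as to activity change, negative = cytotoxicity: wild-type CHO-K1 cells; top concentration of the series differs between compounds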). In outline:
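After overnight plating of 1000 CHO-K1 cells per well, a 15-concentration compound series was applied for 3 hr at 37C. Luminescence from CellTiter-Glo, read following 30 min at room temperature, reflected cell viability.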
(In general: qHTS replaces the single test concentration by a dilution series.)

Assay [2] is described as follows: qHTS assay to identify small molecule antagonists of the estrogen related receptor (ERR) signaling pathway from Tox21 library (AID 1224848). Also: nearly all actives have a fitted effect of over 50% in size. Also: potency is read from the fitted curve at half-maximal effect. A digest of the protocol:
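Compounds dissolved in DMSO are pin-transferred onto ERR reporter cells (2,000 per well) that have settled for 6 h at 37 C. Plates then incubate 18 h at 37 C before ONE-Glo luciferase reagent and a luminescence read 30 min later.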

The nature of assay [3]: qHTS RealTime-Glo MT Cell Viability Assay in HepG2 cells - 24 hour (AID 1224867). Also: nearly all actives have a fitted effect of over 50% in size. Also: potency is read from the fitted curve at half-maximal effect. In outline:
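Cell number in HepG2 cultures estimated from NanoLuc luminescence generated by metabolic reduction of a prosubstrate by living cells. The homogeneous, nonlytic format allowed repeated reads at 0, 8, 16, 24, 32 and 40 h of compound exposure.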

A short description of assay [4]: qHTS RealTime-Glo MT Cell Viability Assay in HEK293 cells - 32 hour (AID 1224868). Also: nearly all actives have a fitted effect of over 50% in size. Also: potency is read from the fitted curve at half-maximal effect. As to activity change, negative = cytotoxic: top concentration of the series differs between compounds. A digest of the protocol:
(§1)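 Homogeneous bioluminescent viability format in HEK293 cells (600 cells/well). Following 5 h at 37 C/5% CO2, 23 nL compound was pintooled; the signal was measured repeatedly during 40 h incubation.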

A short description of assay [5]: A CellTox Green Cytotoxicity Assay to monitor cytotoxicity in HEK293 cells - 0 hour (AID 1224869). Also: nearly all actives have a fitted effect of over 50% in size. In outline: (§2)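 Fluorescence from a DNA-binding dye excluded by viable cells was measured repeatedly in the same HEK293 wells (600 cells/well) during continuous compound exposure at 37 C. Each assay gives one read point: 0, 8, 16, 24, 32 or 40 h.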
Assay [6] is described as follows: qHTS RealTime-Glo MT Cell Viability Assay in HepG2 cells - 40 hour (AID 1224870). Also: nearly all actives have a fitted effect of over 50% in size. Also: potency is read from the fitted curve at half-maximal effect. A digest of the protocol: (§3)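 HepG2 cells (600/well) mixed with RealTime-Glo MT reagent, settled 5 h at 37 C/5% CO2 before compound addition. Nonlytic NanoLuc luminescence from viable-cell prosubstrate reduction read repeatedly during 40 h treatment at 37 C.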
A short description of assay [7]: A CellTox Green Cytotoxicity Assay to monitor cytotoxicity in HEK293 cells - 40 hour (AID 1224871). Also: nearly all actives have a fitted effect of over 45% in size. Also: potency is read from the fitted curve at half-maximal effect. A digest of the protocol:
as §2

Assay [8] in a line: qHTS RealTime-Glo MT Cell Viability Assay in HEK293 cells - 16 hour (AID 1224872). Also: nearly all actives have a fitted effect of over 50% in size. Also: potency is read from the fitted curve at half-maximal effect. As to activity change, negative = cytotoxicity: top concentration of the series differs between compounds. A digest of the protocol: as §1
A short description of assay [9]: qHTS RealTime-Glo MT Cell Viability Assay in HepG2 cells - 8 hour (AID 1224873). Also: nearly all actives have a fitted effect of over 55% in size. Also: potency is read from the fitted curve at half-maximal effect. A digest of the protocol:
as §3

Assay [10] in a line: qHTS assay to identify small molecule agonists of the estrogen related receptor (ERR) signaling pathway from Tox21 library (AID 1224849; calls by dose curve; also: nearly all actives have a fitted effect of over 15% in size). Particulars: ERR reporter cell line, ONE-Glo luciferase, 18 h; at 92.4 µM (top of the series) unless noted. A digest of the protocol: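 Luminescent agonist read-out (One-Glo, 30-minute room-temperature incubation) following 18-hour compound treatment at 37 C of the ERR cell line, which had been plated 6 hours before dosing.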

Unmarked numbers belong to inactive results. Results filed as inconclusive are left out. Activity calls are given as the source filed them. Unless noted, calls follow the shape of the dose curve; as a rule, active = well fitted curve in the direction sought with a large enough effect in the repeat runs; inconclusive = weak or mixed curves; inactive = no such curve, though single readings can be large; an effect the other way counts as inactive or inconclusive.
% is scaled to controls: 0 for no effect and ±100 for the full control effect.

In the case of `CCC1(C)C(=O)N(Cl)C(=O)N1Cl` (stereo not drawn), the Potency result in [1], in assay [2], in [3], in assay [4], in [5] and in assay [6] was “inactive” in each case. Further, the Potency entry in [7], in assay [8] and in assay [9] was “inactive” throughout.
Consider `O=[N+]([O-])c1ccc(O)c2ncccc12`, for which the Potency entry in assay [1], in assay [3], in [5], in [6] and in assay [8] was “inactive” throughout. Further, the results for the Potency in assay [2] and in [7] were 5.31 µM (active) and 9.52 µM (active), respectively.
Turning to `CCc1c(C)cc(N)c(CC)c1N`, the Potency entry in assay [1], in assay [2], in [3], in assay [4], in [5] and in [6] was “inactive” throughout. Moreover, the Potency result in [7], in assay [8] and in [9] was “inactive” in each case.
In the case of `C=C1C(CCl)(CCl)C2(Cl)C(Cl)C(Cl)C1(Cl)C2(Cl)Cl` (stereo not drawn), the Potency was 99.6 µM (active) in assay [1], 60.4 µM (active) in [2], 48.4 µM (active) in [7] and 48.4 µM (active) in assay [8]. Also, the Potency result in assay [5] and in assay [6] was “inactive” in each case.
On to `CC(O)(c1ccc(Cl)cc1)c1ccc(Cl)cc1`, for which the Potency is 56.6 µM (active) in assay [1], 61.1 µM (active) in assay [2], 24.5 µM (active) in assay [4] and 38.9 µM (active) in assay [8]. The Potency entry in assay [5] and in [6] was “inactive” in each case.
Consider `CCC(C)(C)c1ccc(CC(C)CN2C[C@@H](C)O[C@@H](C)C2)cc1` (stereo partly drawn), for which the Potency in assay [1] was 55.2 µM (active). The activity change, positive = activation in [10] is -22.5% [at 42.5 µM]. Further, the Potency result in assay [3], in [4], in assay [5], in assay [6], in assay [8] and in [9] was “inactive” in each case.
In the case of `CCCCCCCCCC[N+](C)(CCCCCCCCCC)CCC[Si](OC)(OC)OC`, the Potency was 50.5 µM (active) in assay [1]; 43.6 µM (active) in assay [3]; 27.5 µM (active) in assay [4]; 43.6 µM (active) in assay [6]; 43.6 µM (active) in assay [7]; 27.5 µM (active) in [8]. Besides, in assay [9], the Potency was 49 µM (active). The Potency result in [5] is “inactive”.
Turning to `Cn1c(=O)[nH]c2ncn(C)c2c1=O`, the Potency entry in [1], in assay [3], in assay [4], in [5], in [6] and in assay [7] was “inactive” each time. Further, the Potency entry in assay [8] and in [9] was “inactive” each time.
Turning to `c1ccc(-c2nc3ccccc3[nH]2)cc1`, the figures for the Potency in [1], in assay [4] and in assay [8] were 89.8 µM (active), 34.7 µM (active) and 21.9 µM (active), respectively. Moreover, the Potency result in assay [3], in assay [5], in assay [6], in assay [7] and in assay [9] was “inactive” in each case.
For `CCOC(=O)[C@H](O)[C@@H](O)C(=O)OCC`, the Potency result in assay [1], in [3], in [4], in [5], in assay [6] and in assay [7] was “inactive” in each case. Besides, the Potency entry in assay [8] and in [9] was “inactive” throughout.
For the compound `CCOc1nc(F)cc2nc(S(=O)(=O)Nc3c(Cl)cccc3C(=O)OC)nn12`, the Potency entry in assay [1], in assay [3], in [4], in assay [5], in [6] and in assay [7] was “inactive” each time. For the same compound, the Potency entry in assay [8] and in [9] was “inactive” each time.
Consider `CO[Si](OC)(c1ccccc1)c1ccccc1`, for which the Potency result in assay [1], in [3], in assay [4], in [5], in [6] and in assay [7] was “inactive” throughout. In assay [8], the Potency entry is “inactive”.
Regarding `CCN(CC)c1ccc(N=Nc2ccccc2)cc1`, the Potency is 113 µM (active) in [1], 49 µM (active) in assay [4] and 49 µM (active) in assay [8]. Besides, the Potency result in [3], in assay [5], in assay [6], in assay [7] and in assay [9] was “inactive” in each case.
As to `CCc1cccc(C)c1N(C(=O)C(=O)O)C(C)COC` (stereo not drawn), the Potency result in assay [1], in assay [3], in assay [4], in assay [5], in assay [6] and in [7] was “inactive” each time. Also, the Potency entry in assay [8] and in assay [9] was “inactive” throughout.
For the compound `CCc1cccc(C)c1N(C(=O)CS(=O)(=O)O)C(C)COC` (stereo not drawn), the Potency result in [1], in [3], in [4], in assay [5], in assay [6] and in assay [7] was “inactive” in each case. Besides, the Potency result in assay [8] and in [9] was “inactive” each time.
For the compound `Cc1cc(F)ccc1-c1cc(N2CC[C@@H](O)[C@H]2CO)ncc1N(C)C(=O)C(C)(C)c1cc(C(F)(F)F)cc(C(F)(F)F)c1`, the Potency was 70.2 µM (active) in assay [1]; 38.3 µM (active) in assay [3]; 17.1 µM (active) in assay [4]; 43 µM (active) in assay [6]; 43 µM (active) in assay [7]; 30.4 µM (active) in [8]. Further, in assay [9], the Potency was 38.3 µM (active). Moreover, the Potency entry in [5] was “inactive”.
As to `COc1cc(C(C)C)ccc1C`, the activity change, negative = cytotoxicity was 1.56% [at 31.6 µM] in assay [1], 0.531% [at 15.8 µM] in assay [3] and -1.07% [at 15.8 µM] in assay [8]. The activity change, negative = cytotoxic is 4.56% [at 15.8 µM] in assay [4] and 19.4% [at 15.8 µM] in [6]. The cytotoxicity in assay [5] is -0.495% [at 15.8 µM]. Besides, the cytotoxicity increase in assay [7] is -5.42% [at 15.8 µM]. Also, in [9], the viability change, negative = cytotoxic is -7.86% [at 15.8 µM].
Take `NC(=O)C1CO1` (stereo not drawn): the Potency result in [1], in assay [3], in [4], in [5], in assay [6] and in assay [7] was “inactive” throughout. The Potency entry in assay [8] and in assay [9] was “inactive” in each case.
`Cc1cccc(C)c1C`: the Potency result in assay [1], in assay [3], in assay [4], in assay [5], in [6] and in assay [7] was “inactive” each time. Moreover, the Potency result in assay [8] and in assay [9] was “inactive” in each case.
On to `CC1CCC(C(C)(C)O)CC1` (stereo not drawn), for which the Potency entry in assay [1], in [3], in assay [4], in assay [5], in assay [6] and in assay [7] was “inactive” each time. The Potency entry in [8] and in assay [9] was “inactive” each time.
With `[Cl][Eu]([Cl])[Cl]`, the Potency result in assay [1], in assay [3], in [4], in [5], in assay [6] and in [7] was “inactive” each time. The Potency result in assay [8] and in assay [9] was “inactive” throughout.
Take `Cc1ccc2sc3cccc(C)c3c2c1`: the Potency result in [1], in [3], in assay [4], in assay [5], in [6] and in [7] was “inactive” in each case. Further, the Potency entry in [8] and in assay [9] was “inactive” each time.
Turning to `O=C(c1ccccc1)c1ccc(Cl)cc1`, the Potency entry in [1], in assay [3], in assay [4], in assay [5], in [6] and in assay [7] was “inactive” throughout. In addition, the Potency result in [8] and in assay [9] was “inactive” in each case.
Consider `C=Cc1ccc(O)c(OC)c1`, for which the Potency entry in assay [1], in assay [3], in [4], in [5], in assay [6] and in assay [7] was “inactive” throughout. The Potency result in assay [8] and in assay [9] was “inactive” in each case.

These data come from PubChem BioAssay (Tox21).
